NPC1 prom act – activators of NPC1 promoter; Huh7 NPC1 promoter luciferase reporter, 24 h; Potency, µM (highest dose often 9.22 µM), without a hit: top-dose activation, hits mostly activators; 320,000 compounds, 2.4% hits; AID 485313; further: % of control where 0% means no effect; nearly all actives have a fitted effect of over 60% in size
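Luminescence read-out of NPC1 promoter-driven luciferase in stably transfected Huh7 cells; compounds delivered in DMSO and left 24 h at 37C, 5% CO2, qHTS titration format.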
SMN2 splice up – SMN2 splice variant enhancement. HEK293 SMN2-luciferase splicing reporter, luminescence, 30-36 h. Potency, µM (doses to about 46.1 µM), for inactives: at the highest dose activity change, positive = activation, actives largely listed as activators. 210,000 compounds, 2.8% hits; further: % of control where 0% means no effect; nearly all actives have a fitted effect of over 55% in size
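HEK293 cells carry an SMN2 minigene-luciferase reporter in which exon 7 inclusion puts luciferase in frame. Cells were seeded at 2000 cells/well, attached for 10-12 hours, then exposed to compounds for 30-36 hours at 37C before ONE-Glo luminescence.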
FLuc counter – counter-screen for miR-21 project: firefly luciferase inhibitors or activators | P08659 | 360,000 compounds, 6.9% hits | Potency, µM (highest dose often 57.5 µM), for the others: at the top dose activity change, negative = inhibition, hits mostly inhibitors | purified FLuc, Km substrates, luminescence inhibition | AID 588342;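 further: plate controls were vehicle for no effect and reference inhibitor for full effect; nearly all actives have a fitted effect of over 55% in size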
Target sequence (P08659 whole entry, looked up): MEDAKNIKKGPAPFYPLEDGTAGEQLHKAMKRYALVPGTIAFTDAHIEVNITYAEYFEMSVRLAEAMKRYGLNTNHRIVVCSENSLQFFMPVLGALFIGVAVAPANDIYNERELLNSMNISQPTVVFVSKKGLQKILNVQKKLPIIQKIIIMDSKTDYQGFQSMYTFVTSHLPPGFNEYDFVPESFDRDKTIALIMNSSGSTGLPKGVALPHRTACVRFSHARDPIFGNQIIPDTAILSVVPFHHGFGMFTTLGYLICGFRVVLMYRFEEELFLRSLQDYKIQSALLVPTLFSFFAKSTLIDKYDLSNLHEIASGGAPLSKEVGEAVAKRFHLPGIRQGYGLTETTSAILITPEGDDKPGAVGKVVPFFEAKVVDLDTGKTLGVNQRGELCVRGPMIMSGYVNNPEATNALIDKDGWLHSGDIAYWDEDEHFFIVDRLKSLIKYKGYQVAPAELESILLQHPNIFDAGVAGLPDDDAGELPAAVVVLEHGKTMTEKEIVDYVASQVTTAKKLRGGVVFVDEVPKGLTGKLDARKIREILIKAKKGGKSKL
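Purified P. pyralis luciferase (10nM final) with 10uM D-luciferin and 10uM ATP (Km levels) in 50mM Tris acetate pH 7.5, 10mM Mg acetate, 0.01% Tween-20, 0.05% BSA; qHTS 6-point titration, ~60 µM downward; luminescence read.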
Luc counter – blocks Kinase-Glo luciferase, a counter-screen artifact; Q27757; Kinase-Glo luciferase, ATP luminescence, 8 min; Potency, µM (doses to about 38.3 µM), for inactives: at the highest dose activity change, negative = inhibition, hits mostly inhibitors; 200,000 compounds, 0.28% hits; AID 1379; further: on the % scale 0 is the no-effect control and ±100 the full control effect; nearly all actives have a fitted effect of over 60% in size
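Luminescence was the read-out, taken after 8-minute incubation at ambient temperature. Luciferase turned over luciferin with 10 uM ATP in imidazole pH 7.2 buffer containing KCl, MgCl2, Tween 20 and BSA.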
Rab9 promoter act – activators of Rab9 promoter | Huh7 Rab9 promoter-luciferase reporter, luminescence, 24 h | Potency, µM (top dose mostly 9.22 µM), inactives show top-dose activation, negative = inhibition, most hits filed as activators | 320,000 compounds, 2.8% hits | AID 485297; further: % of control where 0% means no effect; nearly all actives have a fitted effect of over 60% in size
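Measured in stably transfected Huh7 cells bearing a Rab9 promoter–luciferase construct: 24 h compound treatment at 37 °C, followed by luminescence detection.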
The depositor's hits bear a star; [ ] = remark or other dose. Only some compounds are listed: those with a hit (about 7.3% of all), similar ones and a draw of the others. The call rests on the fitted dose curve; in most records, active means well fitted curve in the direction sought with a large enough effect; inconclusive means small, poorly fitted or top-dose-only effect, or another doubt; inactive means no such curve, though single readings can be large; an effect the other way counts as inactive or inconclusive. Potency means the concentration at half of the fitted maximal effect.

`CC(NC(N)=O)C(=O)Nc1ccc(Cl)c(S(=O)(=O)Nc2ccc(Cl)cc2)c1` (centres undefined) gave NPC1 prom act -5%, SMN2 splice up -1%, FLuc counter -5%, Luc counter -2% and Rab9 promoter act -2%.
Cc1nn(-c2ccccc2)c2c1cc1c(=O)[nH]c(=O)nc-1n2-c1cccc(Cl)c1 was read as SMN2 splice up -22% and FLuc counter -4%.
Screening CCc1cc(C(=O)Nc2ccccc2)cs1 returned NPC1 prom act -9%, SMN2 splice up 35%, FLuc counter -17%[2.3 µM], Luc counter -7% and Rab9 promoter act 2.2µM*.
For O=C(c1ccccc1)n1ccc(-c2cccs2)n1 the results were NPC1 prom act 12%, FLuc counter 6µM* and Rab9 promoter act -1%.
COc1ccc(Nc2nc(CC(C)=O)ns2)cc1 was read as NPC1 prom act inconclusive, SMN2 splice up 14µM*, FLuc counter inconclusive, Luc counter 2% and Rab9 promoter act 3.2µM*.
`COc1ccc(C2=NC(c3ccccc3)=Nc3ccc(C)cc3N2)cc1` gave SMN2 splice up 12% and FLuc counter inconclusive.
`CCOc1cccc(/C=N/N2C(C)CCCC2C)c1O` (centres undefined) gave NPC1 prom act -1%, FLuc counter 17µM* and Rab9 promoter act 4%.
`COc1ccc(NC(=O)NCCn2nnc3cc(S(=O)(=O)N(C)C)ccc32)cc1` gave FLuc counter -2%.
CN(C)c1ccc(/C=N/N=C2/SC(CC(=O)O)C(=O)N2c2ccc(O)cc2)cc1 (centres undefined) was read as NPC1 prom act -1%, SMN2 splice up -7%, FLuc counter inconclusive, Luc counter 5% and Rab9 promoter act 26%.
For CC(=O)O[C@@H](C)C#C[Si](C)(C)c1ccccc1 the results were SMN2 splice up 13% and Luc counter -4%.
CCC(=O)Nc1ccc(NC(=O)c2cc3ccccc3o2)cc1 was read as NPC1 prom act inconclusive, SMN2 splice up inconclusive, FLuc counter inconclusive, Luc counter -8% and Rab9 promoter act inconclusive.
C/C(=N\NS(=O)(=O)c1ccc([N+](=O)[O-])cc1)c1ccc(NC(=O)c2ccco2)cc1 was read as NPC1 prom act 11%, SMN2 splice up 18µM*, FLuc counter inconclusive, Luc counter -4% and Rab9 promoter act 5%.
CC1CCN(C(=O)c2cc(-c3ccc4c(c3)OCO4)on2)CC1 was read as NPC1 prom act 0.63µM*, FLuc counter 2.7µM* and Rab9 promoter act 1.1µM*.
Screening S=C(Nc1ccc(Cl)cc1)N1CCCCC1 returned NPC1 prom act 7%, SMN2 splice up 12%, FLuc counter 12µM*, Luc counter 0% and Rab9 promoter act 1%.
For CC(=Nc1ccc(C)cc1)c1sc2ccccc2c1O the results were NPC1 prom act 1.8µM*, SMN2 splice up 0.63µM*, FLuc counter 0.43µM*, Luc counter -7% and Rab9 promoter act 0.89µM*.
`C/C(=C\c1ccccc1)C(=O)Nc1ccc(Cl)cn1` gave NPC1 prom act 1.8µM*, FLuc counter inconclusive and Rab9 promoter act 0.79µM*.
For Cc1ccccc1CNC(=O)C(=O)NCC(c1ccc2c(c1)OCO2)N1CCOCC1 (centres undefined) the results were FLuc counter 2%.
`Cc1ccccc1/C=C/c1nc2ccccc2c(=O)n1Cc1ccccc1` gave NPC1 prom act 1%, SMN2 splice up inconclusive, FLuc counter 4%, Luc counter -3% and Rab9 promoter act -9%.
`CC1(C)Cc2c(cnn2-c2ccc(F)cc2)C(NC(=O)CN2CCCCC2=O)C1` (centres undefined) gave NPC1 prom act 0%, FLuc counter 19µM* and Rab9 promoter act -9%.
Cc1cc(C(=O)CSc2nnnn2C)c(C)n1-c1cccc(F)c1 was read as NPC1 prom act 4µM*, SMN2 splice up 13µM*, FLuc counter 7.6µM*, Luc counter -2% and Rab9 promoter act 1.3µM*.
CNC(=O)Cn1ncc2c(C)n(Cc3ccc(C)cc3)c(C)c2c1=O was read as NPC1 prom act -5%, SMN2 splice up -21%, FLuc counter -1%, Luc counter 5% and Rab9 promoter act 4%.
Screening Cc1cccc(Cn2ccc(NC(=O)c3ccc4c(c3)OCO4)n2)c1 returned NPC1 prom act -1%, SMN2 splice up -4%, FLuc counter 17µM*, Luc counter 1% and Rab9 promoter act 3%.

Compound activity: PubChem BioAssay, National Center for Advancing Translational Sciences (NCATS)
